Values without a mark were called inactive. Results filed as inconclusive are left out. Where a call stands in place of a potency, no number is given. Calls of active or inactive are those of the source. Unless noted, the call rests on the fitted dose curve; in most records, active means well fitted curve in the direction sought with a large enough effect; inconclusive means small, poorly fitted or top-dose-only effect, or another doubt; inactive means no such curve, though single readings can be large; an effect the other way counts as inactive or inconclusive.
Columns and labels:
[1] = target: Cytochrome P450 2C9 (Homo sapiens) (UniProt P11712); experiment: qHTS Assay for Inhibitors and Substrates of Cytochrome P450 2C9 (AID 883); further: nearly all actives have a fitted effect of over 60% in size; further: potency means the concentration at half of the fitted maximal effect
Chain of Cytochrome P450 2C9 (Homo sapiens) (P11712 whole entry, looked up): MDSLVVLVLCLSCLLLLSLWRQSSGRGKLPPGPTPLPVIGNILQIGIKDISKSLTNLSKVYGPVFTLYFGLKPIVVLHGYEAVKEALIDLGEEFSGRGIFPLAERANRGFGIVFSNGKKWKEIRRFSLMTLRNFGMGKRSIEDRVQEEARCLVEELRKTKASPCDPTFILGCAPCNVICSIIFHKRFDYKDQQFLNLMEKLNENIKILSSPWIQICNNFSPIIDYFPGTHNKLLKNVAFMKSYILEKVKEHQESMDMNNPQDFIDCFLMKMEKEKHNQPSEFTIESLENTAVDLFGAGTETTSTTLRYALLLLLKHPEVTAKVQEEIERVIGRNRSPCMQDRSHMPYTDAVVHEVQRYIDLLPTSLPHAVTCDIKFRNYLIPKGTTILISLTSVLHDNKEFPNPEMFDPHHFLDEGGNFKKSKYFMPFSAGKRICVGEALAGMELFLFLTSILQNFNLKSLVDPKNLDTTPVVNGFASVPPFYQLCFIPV
Outline: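 Inhibition of CYP2C9 is scored as loss of luminescence, with 57uM sulphaphenazole defining 100% inhibition. Substrate Luciferin-H is used at 100uM, equal to its KM; enzyme at 10nM in 25mM KPO4, 60 min at 37C with NADPH regeneration.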

[2] = qHTS Assay for Identification of Small Molecule Agonists for Hypoxia Response Element Signaling Pathway (AID 914; active means well fitted activation curve with a large enough effect in the signal ratio, with a control signal flat, not every such curve was filed as active; the % refers to the signal ratio; further: potency means the concentration at half of the fitted maximal effect); details: ME-180 (cervical carcinoma) HRE-bla reporter, beta-lactamase ratio, CoCl2, 17 h; activation: stronger effect = higher value
Outline: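 Cells were plated overnight, pin-dosed with compound in a titration series, co-stimulated with EC50 CoCl2 and incubated 17 hours at 37 degrees Celsius. CCF4 substrate was then loaded, and AC50 values came from the 460nm/530nm ratio.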

[3] = target: Cytochrome P450 2C19 (Homo sapiens) (UniProt P33261); experiment: qHTS Assay for Inhibitors and Substrates of Cytochrome P450 2C19 (AID 899); further: nearly all actives have a fitted effect of over 60% in size; further: potency means the concentration at half of the fitted maximal effect
Chain of Cytochrome P450 2C19 (Homo sapiens) (P33261 whole entry, looked up): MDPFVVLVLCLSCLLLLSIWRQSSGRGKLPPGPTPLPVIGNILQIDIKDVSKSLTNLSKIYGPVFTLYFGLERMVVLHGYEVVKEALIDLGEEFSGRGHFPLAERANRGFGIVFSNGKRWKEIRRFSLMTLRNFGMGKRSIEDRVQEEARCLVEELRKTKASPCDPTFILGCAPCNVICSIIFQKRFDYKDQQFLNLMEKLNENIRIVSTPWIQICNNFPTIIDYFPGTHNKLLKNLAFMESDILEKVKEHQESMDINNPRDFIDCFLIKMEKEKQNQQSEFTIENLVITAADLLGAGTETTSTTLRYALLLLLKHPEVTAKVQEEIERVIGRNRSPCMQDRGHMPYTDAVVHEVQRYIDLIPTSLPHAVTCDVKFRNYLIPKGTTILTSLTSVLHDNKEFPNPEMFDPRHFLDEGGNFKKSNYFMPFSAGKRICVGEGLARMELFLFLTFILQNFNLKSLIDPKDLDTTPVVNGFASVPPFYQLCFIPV
Outline: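 5nM enzyme + 10uM Luciferin-H EGE (=KM), 50mM KPO4; cpd pin-transferred, 10 min 37C; NADPH regen, 60 min 37C; stopped w/ luciferin detection reagent, 20 min; luminescence. Normalized to 57uM ketoconazole (AC100).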

[4] = Cytotoxicity counterscreen for NFkB agonists and antagonists (AID 624476);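 further: cells exposed to compound for 48 hours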
[5] = qHTS Assay for Identification of Small Molecule Agonists for NFkB Signaling Pathway. (AID 624478)
Outline: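 NFkB-bla ME-180 cells carry a beta-lactamase reporter. They received compound plus TNF alpha at 10 pM final (its EC50) for 5 h at 37 C. Reporter activity was read as 460/530 nm emission ratio after 2 h LiveBLAzer substrate loading.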

[6] = qHTS Assay for Identification of Small Molecule Antagonists for NFkB Signaling Pathway. (AID 624479; calls by dose curve;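 further: pathway stimulated with TNF alpha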)
[7] = target: Guanine nucleotide-binding protein G(i) subunit alpha-1 (Homo sapiens) (UniProt P63096); experiment: qHTS Assay for Inhibitors of RGS12 GoLoco Motif Activity (Green Fluorophore) (AID 879);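 further: negative values mean loss of peptide binding seen as reduced polarization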
Chain of Guanine nucleotide-binding protein G(i) subunit alpha-1 (Homo sapiens) (P63096 whole entry, looked up): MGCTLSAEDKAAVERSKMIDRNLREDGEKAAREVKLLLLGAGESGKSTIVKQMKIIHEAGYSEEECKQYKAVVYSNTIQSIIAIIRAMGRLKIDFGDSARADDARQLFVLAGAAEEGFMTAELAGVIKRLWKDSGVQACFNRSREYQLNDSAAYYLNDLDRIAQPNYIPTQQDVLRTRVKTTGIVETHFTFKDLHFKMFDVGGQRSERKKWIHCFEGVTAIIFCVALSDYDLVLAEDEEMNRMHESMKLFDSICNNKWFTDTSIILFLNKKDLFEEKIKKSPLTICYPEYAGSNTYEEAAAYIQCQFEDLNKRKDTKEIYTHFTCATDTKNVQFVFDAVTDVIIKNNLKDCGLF
Outline: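 Fluorescence polarization assay: 50 nM Gαi1 with 10 nM FITC-labeled RGS12 GoLoco peptide in 10 mM Tris pH 7.5, 150 mM NaCl, 0.1 mM GDP, 0.05% NP40, 10 min at room temperature with compound.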

[8] = qHTS Assay for Identification of Small Molecule Agonists for Thrombopoietin (TPO) Signaling Pathway (AID 917)
Outline: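 Murine Ba/F3 cells stably expressing human TPO receptor and a Glycoprotein IIb promoter–luciferase reporter were IL-3-starved overnight, then treated with compounds plus TPO (26 pM final, its EC50) for 24 hrs at 37 C; luminescence was read.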

[9] = target: Pyruvate kinase (Leishmania mexicana) (UniProt Q27686); experiment: qHTS Validation Assay for Inhibitors of Leishmania Mexicana Pyruvate Kinase (AID 945)
Chain of Pyruvate kinase (Leishmania mexicana) (Q27686 2-499 E452W): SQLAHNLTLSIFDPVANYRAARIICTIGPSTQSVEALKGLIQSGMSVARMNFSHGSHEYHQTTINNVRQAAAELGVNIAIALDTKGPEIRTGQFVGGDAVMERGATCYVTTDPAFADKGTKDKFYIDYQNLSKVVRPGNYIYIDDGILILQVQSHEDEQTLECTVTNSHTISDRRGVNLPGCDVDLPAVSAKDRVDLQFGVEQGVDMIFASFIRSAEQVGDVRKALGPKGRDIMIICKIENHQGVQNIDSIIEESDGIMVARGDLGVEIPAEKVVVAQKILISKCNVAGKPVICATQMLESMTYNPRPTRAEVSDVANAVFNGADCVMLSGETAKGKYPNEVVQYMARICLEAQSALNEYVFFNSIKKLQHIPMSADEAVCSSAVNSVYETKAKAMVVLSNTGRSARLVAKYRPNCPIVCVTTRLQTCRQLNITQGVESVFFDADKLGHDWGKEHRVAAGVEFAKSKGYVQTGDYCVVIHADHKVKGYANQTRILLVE
Outline: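 The enzyme is a highly purified E451W mutant of LmPYK used at 0.2 nM. It converts 0.5 mM PEP and 0.1 mM ADP over 1 h at room temperature; product ATP is quantified by luciferase luminescence relative to DMSO controls.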

[10] = target: Pyruvate kinase PKM (Homo sapiens) (UniProt P14618); experiment: qHTS Assay for Activators of Human Muscle Pyruvate Kinase (AID 954; active means well fitted curve in the direction sought with a large enough effect, not every such curve was filed as active)
Chain of Pyruvate kinase PKM (Homo sapiens) (P14618 whole entry, looked up): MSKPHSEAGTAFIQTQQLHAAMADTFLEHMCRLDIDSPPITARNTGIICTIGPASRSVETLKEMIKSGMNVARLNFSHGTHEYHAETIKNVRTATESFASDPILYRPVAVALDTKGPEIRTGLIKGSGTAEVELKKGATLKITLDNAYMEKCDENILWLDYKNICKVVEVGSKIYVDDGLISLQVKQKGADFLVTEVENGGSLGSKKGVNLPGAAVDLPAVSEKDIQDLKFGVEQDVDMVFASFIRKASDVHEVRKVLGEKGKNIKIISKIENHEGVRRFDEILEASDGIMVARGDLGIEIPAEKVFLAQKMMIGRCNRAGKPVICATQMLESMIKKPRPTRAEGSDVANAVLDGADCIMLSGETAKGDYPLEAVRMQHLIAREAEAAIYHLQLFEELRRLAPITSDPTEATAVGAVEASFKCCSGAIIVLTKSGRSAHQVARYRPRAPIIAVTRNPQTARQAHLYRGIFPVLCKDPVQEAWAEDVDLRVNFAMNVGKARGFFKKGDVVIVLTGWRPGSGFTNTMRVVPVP
Outline: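 Reaction: 0.1 nM purified PKM2 with 0.5 mM phosphoenolpyruvate and 0.1 mM ADP, room temperature, 1 h. Readout: luciferase-based ATP luminescence after stop reagent. Activators judged against a 0.3 nM enzyme column.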

[11] = target: Alpha-galactosidase A (Homo sapiens) (UniProt P06280); experiment: Counterscreen for Glucocerebrosidase Inhibitors: qHTS Assay for Human alpha-Galactosidase at pH 4.5 (AID 992)
Chain of Alpha-galactosidase A (Homo sapiens) (P06280 whole entry, looked up): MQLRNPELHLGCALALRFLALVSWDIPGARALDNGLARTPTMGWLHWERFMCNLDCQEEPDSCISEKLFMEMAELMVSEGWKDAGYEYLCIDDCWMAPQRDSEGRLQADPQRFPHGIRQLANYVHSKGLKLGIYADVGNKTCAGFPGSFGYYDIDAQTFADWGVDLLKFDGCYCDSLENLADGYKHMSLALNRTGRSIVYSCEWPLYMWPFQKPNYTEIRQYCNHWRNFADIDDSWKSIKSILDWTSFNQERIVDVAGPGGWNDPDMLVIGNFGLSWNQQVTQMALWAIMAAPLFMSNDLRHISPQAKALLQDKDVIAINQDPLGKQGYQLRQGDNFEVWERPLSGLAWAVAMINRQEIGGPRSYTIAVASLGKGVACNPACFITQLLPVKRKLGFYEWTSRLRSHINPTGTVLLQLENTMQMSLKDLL
Outline: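 Concentration-response curves (0.7 nM to 77 uM final) were modeled with the Hill equation to give AC50. Reactions: 2 nM enzyme, 80 uM fluorogenic alpha-galactoside, pH 4.5 citric acid buffer, 20 min, room temperature.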

[12] = target: alpha-glucosidase (Oryza sativa, rice) (UniProt Q653V4); experiment: Counterscreen for Glucocerebrosidase Inhibitors: qHTS Assay for Rice alpha-Glucosidase at pH 5.0 (AID 997)
Outline: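 Rice alpha-glucosidase (4 nM final) with 400 uM 4-methylumbelliferyl-alpha-D-glucopyranoside in citrate buffer pH 5.0, 20 min at room temperature, stopped at pH 10; fluorescence 365/440 nm, compounds 0.7 nM–77 uM, AC50 from Hill fits.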

[13] = target: Muscarinic acetylcholine receptor M1 (Rattus norvegicus) (UniProt P08482); experiment: qHTS Assay for Antagonists of Acetylcholine Muscarinic M1 Receptor: Kinetic Measurement of Intracellular Calcium Response (AID 943); further: series mostly up to about 35 µM; nearly all actives have a fitted effect of over 75% in size
Chain of Muscarinic acetylcholine receptor M1 (Rattus norvegicus) (P08482 whole entry, looked up): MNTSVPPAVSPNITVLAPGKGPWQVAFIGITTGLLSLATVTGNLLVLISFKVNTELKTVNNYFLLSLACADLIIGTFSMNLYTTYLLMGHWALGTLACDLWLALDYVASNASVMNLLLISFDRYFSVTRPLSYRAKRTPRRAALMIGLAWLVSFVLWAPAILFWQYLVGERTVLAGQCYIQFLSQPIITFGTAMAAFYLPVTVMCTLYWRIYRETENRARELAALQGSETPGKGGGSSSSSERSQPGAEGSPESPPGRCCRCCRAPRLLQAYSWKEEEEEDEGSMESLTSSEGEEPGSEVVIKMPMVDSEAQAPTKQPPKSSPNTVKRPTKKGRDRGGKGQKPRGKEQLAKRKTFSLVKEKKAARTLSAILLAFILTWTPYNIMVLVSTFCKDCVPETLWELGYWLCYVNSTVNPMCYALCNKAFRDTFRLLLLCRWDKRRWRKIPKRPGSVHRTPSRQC
Outline: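 CHO cells expressing rat M1 receptor, Fluo-4 loaded, preincubated 10 min with compound, then stimulated with EC80 carbachol (100 nM final). Kinetic calcium fluorescence over 4 min; response taken as peak over basal signal.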

[14] = target: Muscarinic acetylcholine receptor M1 (Rattus norvegicus) (UniProt P08482); experiment: qHTS Assay for Antagonists of Acetylcholine Muscarinic M1 Receptor: Measurement of IP-One Response (AID 944); further: nearly all actives have a fitted effect of over 75% in size
Outline: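 CHO cells stably expressing rat M1, pretreated 10 min with compound, then stimulated 30 min with carbachol at EC80 (200 nM) in LiCl-containing buffer pH 7.4; IP1 accumulation read by HTRF competition (665/620 nm).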

[15] = target: Tyrosyl-DNA phosphodiesterase 1 (Homo sapiens) (UniProt Q9NUW8); experiment: Confirmation Assay for Inhibitors of Tyrosyl-DNA Phosphodiesterase (TDP1) (AID 489007); details: recombinant human TDP1 enzymatic activity, dose-response; further: potency means the concentration at half of the fitted maximal effect; nearly all actives have a fitted effect of over 40% in size
Chain of Tyrosyl-DNA phosphodiesterase 1 (Homo sapiens) (Q9NUW8 whole entry, looked up): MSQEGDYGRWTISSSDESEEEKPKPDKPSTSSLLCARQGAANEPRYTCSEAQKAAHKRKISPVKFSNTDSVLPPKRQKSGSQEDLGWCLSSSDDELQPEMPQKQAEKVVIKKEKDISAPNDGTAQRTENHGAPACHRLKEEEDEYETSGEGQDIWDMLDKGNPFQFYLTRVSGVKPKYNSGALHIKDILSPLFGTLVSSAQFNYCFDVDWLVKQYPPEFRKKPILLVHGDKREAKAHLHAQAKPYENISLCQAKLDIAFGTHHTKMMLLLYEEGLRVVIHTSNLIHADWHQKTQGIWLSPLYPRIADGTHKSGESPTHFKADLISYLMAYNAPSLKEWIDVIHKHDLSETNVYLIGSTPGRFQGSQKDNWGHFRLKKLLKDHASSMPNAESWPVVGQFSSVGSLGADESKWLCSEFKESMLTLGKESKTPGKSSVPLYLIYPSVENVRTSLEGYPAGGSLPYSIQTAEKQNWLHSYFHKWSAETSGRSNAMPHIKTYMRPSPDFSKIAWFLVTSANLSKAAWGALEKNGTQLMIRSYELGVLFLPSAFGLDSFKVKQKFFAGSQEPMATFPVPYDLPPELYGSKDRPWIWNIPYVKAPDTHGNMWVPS
Outline: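 Recombinant human Tdp1 (1 nM final), expressed in E. coli, preincubated 15 min with compound. Then 15 nM 5'-biotin/3'-phosphotyrosine-FITC DNA substrate added for 5 min at room temperature. AlphaScreen beads (10 ug/ml) added for 10 min; cleavage gives signal loss.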

Which Potency [1] does the source give for CC(=O)N(C[C@@H](C)C(=O)O)c1c(I)cc(I)c(N)c1I here?
Its Potency is “inactive”.

Which activation [2] does the source give for CO/N=C(\C(=O)N[C@@H]1C(=O)N2C(C(=O)O)=C(COC(N)=O)CS[C@@H]12)c1ccco1 here?
Its activation is 3.41%.

What does the source list for FC(F)(F)c1ccccc1-c1ccc2ncnc(NC3CCNCC3)c2c1?
activity change, negative = inhibition [1]: 12.9% [at 2.29 µM]; Potency [3]: 3.98 µM (active); activation [2]: -6.93%

For CN(C/C=C\c1ccccc1)Cc1cccc2ccccc12, which Potency [3] is on record?
Its Potency is 0.501 µM (active).

For C=Cc1c(C)c2cc3nc(cc4[nH]c(cc5nc(cc1[nH]2)C(C)=C5CCC(=O)O)c(CCC(=O)OC)c4C)[C@@]1(C)C3=CC=C(C(=O)OC)[C@H]1C(=O)OC (tested in a mixture with another compound), which Potency [1] is on record?
The Potency was 1.26 µM (active).

For O=c1cc(-c2cccc(O)c2)oc2cc(O)ccc12, which Potency [1] is on record?
The Potency was 25.1 µM (active).

What about the Potency [3] of the same compound?
Its Potency is “inactive”.

What does the source list for CC=C(/C(=C/C)c1ccc(O)cc1)c1ccc(O)cc1?
Potency [1]: 0.794 µM (active); Potency [3]: 3.16 µM (active)

For C=C(C)[C@H]1CC[C@]2(CO)CC[C@]3(C)[C@@H](CC[C@H]4[C@@]5(C)CC[C@@H](O)C(C)(C)[C@@H]5CC[C@@]43C)[C@H]12, which Potency [2] is on record?
Its Potency is 1.26 µM (active).

With COc1cccc(-c2nc(NCCc3c[nH]c4ccc(OC)cc34)c3ccccc3n2)c1 as the compound, how does the Potency [1] read?
Its Potency is 0.794 µM (active).

And the Potency [3]?
Its Potency is 1.58 µM (active).

With C[C@@H](Cc1cccc(C(F)(F)F)c1)NCCOC(=O)c1ccccc1 as the compound, how does the Potency [1] read?
Its Potency is “inactive”.

Which Potency [3] does the source give for O=C(O)[C@@H]1[C@@H]2C[C@H]3c4[nH]c5ccccc5c4CCN3C[C@@H]2CC[C@@H]1O here?
Its Potency is “inactive”.

For C[C@@H](C(=O)O)c1ccc(C(=O)c2ccccc2)s1, which Potency [3] is on record?
The Potency was 3.98 µM (active).

What does the source list for Cc1cc2ccc(=O)oc2cc1OC[C@@H](O)C(C)(C)O?
Potency [1]: inactive; Potency [3]: inactive

Which activation [2] does the source give for Cc1ncc([N+](=O)[O-])n1C[C@H](O)CCl here?
Its activation is -4.65%.

With CC(=O)S[C@H]1CC2=CC(=O)CC[C@@]2(C)[C@H]2CC[C@@]3(C)[C@H](CC[C@]34CCC(=O)O4)[C@@H]12 as the compound, how does the activation [2] read?
The activation was -20.6%.

Which results are given for CCC(C)(C)C(=O)O[C@@H]1C[C@H](C)C=C2C=C[C@H](C)[C@@H](CC[C@H]3C[C@@H](O)CC(=O)O3)[C@H]21?
outcome [4]: inactive; outcome [5]: inactive; outcome [6]: inactive

Which outcome [7] does the source give for C[C@@H](CN1c2ccccc2Sc2ccccc21)N(C)C here?
The outcome was “inactive”.

What about the outcome [8] of the same compound?
The outcome was “inactive”.

And the outcome [9]?
Its outcome is “inactive”.

What about the outcome [10] of the same compound?
Its outcome is “inactive”.

And the outcome [11]?
The outcome was “inactive”.

And the outcome [12]?
The outcome was “inactive”.

For CN1[C@H](CC(=O)c2ccccc2)CCC[C@H]1C[C@@H](O)c1ccccc1, which Potency [1] is on record?
The Potency was “inactive”.

What about the Potency [3] of the same compound?
The Potency was “inactive”.

Which activation [2] does the source give for COc1ccc2c(c1)N(C[C@@H](C)CN(C)C)c1ccccc1S2 here?
Its activation is -28.7%.

Which outcome [7] does the source give for CC(=O)/C(C)=N\O here?
Its outcome is “inactive”.

What about the outcome [8] of the same compound?
The outcome was “inactive”.

And the outcome [13]?
Its outcome is “inactive”.

And the outcome [14]?
The outcome was “inactive”.

What about the outcome [9] of the same compound?
Its outcome is “inactive”.

What about the outcome [10] of the same compound?
The outcome was “inactive”.

What about the outcome [11] of the same compound?
Its outcome is “inactive”.

What about the outcome [12] of the same compound?
The outcome was “inactive”.

Which Potency [1] does the source give for CC/C=C\C[C@H]1C(=O)CC[C@@H]1CC(=O)O here?
The Potency was “inactive”.

What about the Potency [3] of the same compound?
The Potency was “inactive”.

For C/C(=C\CNc1ncnc2nc[nH]c12)CO, which Potency [1] is on record?
Its Potency is “inactive”.

And the Potency [3]?
Its Potency is “inactive”.

With C[C@@]12CCC(=O)C[C@@H]1CC(=O)[C@H]1[C@H]3CCC[C@]3(C)C(=O)C[C@@H]12 (tested in a mixture with another compound) as the compound, how does the activation [2] read?
Its activation is -12.7%.

What does the source list for NCCC(=O)N[C@@H](Cc1cnc[nH]1)C(=O)O?
Potency [1]: inactive; Potency [3]: inactive

Which Potency [15] does the source give for COc1c(O)cc(O)cc1O here?
The Potency was 8.91 µM (active).

For Cc1cc(O)c(C=O)c2c1C(=O)Oc1c(C)c(O)c3c(c1O2)C(O)OC3=O (configuration not stated), which Potency [15] is on record?
Its Potency is 5.62 µM (active).

For Cc1cc(O)c(C=O)c2c1C(=O)Oc1c(COC(=O)/C=C/C(=O)O)c(O)c(C(=O)O)c(C)c1O2, which Potency [15] is on record?
The Potency was 3.16 µM (active).

Which Potency [15] does the source give for CC1=C(CCC(=O)O)c2cc3nc(cc4[nH]c(cc5[nH]c(cc1n2)c(C)c5C(C)O)c(C)c4C(C)O)C(C)=C3CCC(=O)O (configuration not stated) here?
The Potency was 6.31 µM (active).
